# SW480 rerep: DNA re-replication induction in SW480 cells; Potency, µM (doses to about 46.1 µM), for the others: at the highest dose re-replication activation, actives largely listed as activators; AID 624297; SW480 DNA re-replication, Hoechst DNA content imaging, 48 h; 340,000 tested, 1.8% active; further: % of control where 0% means no effect; nearly all actives have a fitted effect of over 55% in size
#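 Image-based DNA-content assay: after two days of treatment, nuclei were labelled with the DNA dye Hoechst and imaged, and hits were compounds raising the count of nuclei showing high fluorescence intensity.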
# KB-3-1 tox: KB-3-1 parental cell cytotoxicity; KB-3-1 viability, CellTiter-Glo ATP luminescence, 72 h; Potency, µM (highest dose often 46.1 µM), usual class: cytotoxic; 400,000 tested, 1.4% active; further: on the % scale 0 is the no-effect control and ±100 the full control effect; nearly all actives have a fitted effect of over 60% in size
#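 Viability of parental KB-3-1 cells, measured by CellTiter-Glo luminescence, followed a 72 h incubation at 37 °C with pinned compounds in phenol-red-free DMEM containing 10% FBS.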
# PTAP TSG101 blk: blocks PTAP/TSG101 interaction to inhibit HIV-1 budding; Q99816; Fluorescence polarization, FITC-PTAP peptide / Tsg101 binding; Potency, µM (doses to about 115 µM), without a hit: at the highest dose activity change, negative = inhibition, hits mostly inhibitors; 340,000 tested, under 10 active; active means well fitted inhibition curve with a large enough effect in the main read-out, with a control signal flat, not every such curve was filed as active; inconclusive means small, poorly fitted or top-dose-only effect, or effect the other way, or a change in a side signal; inactive means no such curve, though single readings can be large or run the other way; further: % of control where 0% means no effect
# Target sequence (Q99816 whole entry, looked up): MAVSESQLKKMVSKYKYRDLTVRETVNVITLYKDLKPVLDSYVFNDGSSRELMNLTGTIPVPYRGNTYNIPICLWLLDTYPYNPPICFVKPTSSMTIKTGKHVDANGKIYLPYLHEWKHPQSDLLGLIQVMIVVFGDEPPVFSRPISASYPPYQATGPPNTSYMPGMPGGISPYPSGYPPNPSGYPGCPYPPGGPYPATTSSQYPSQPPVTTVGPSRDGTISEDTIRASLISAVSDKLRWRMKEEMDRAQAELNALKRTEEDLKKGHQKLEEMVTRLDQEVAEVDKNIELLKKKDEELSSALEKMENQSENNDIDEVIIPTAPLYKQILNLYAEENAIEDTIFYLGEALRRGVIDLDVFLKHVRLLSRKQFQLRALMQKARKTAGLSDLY
#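 Compounds were pin-transferred onto Tsg101 binding domain (10 uM final) in HEPES pH 7.5 buffer, then FITC-PTAP peptide was added at 50 nM final. After 20 min at RT, polarization reported peptide displacement across a qHTS concentration series.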
# KB-V1 MDR tox: kills drug-selected multidrug resistant KB-V1 cells. KB-V1 MDR cells viability, CellTiter-Glo, 72 h. Potency, µM (top dose mostly 46.1 µM), hits mostly cytotoxic. 400,000 tested, 3.4% active. AID 1347076; further: on the % scale 0 is the no-effect control and ±100 the full control effect; nearly all actives have a fitted effect of over 60% in size
#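 Cells of the MDR subline KB-V1 are plated, dosed with compound at multiple concentrations, and incubated 72 h at 37 degrees C; CellTiter-Glo is then added and luminescence read after 10 min.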
# MCF10A rerep: inducers of DNA re-replication in MCF 10A breast cells | 350,000 tested, 2.9% active | MCF 10A DNA re-replication, Hoechst nuclear intensity, 48 h | AID 624296 | Potency, µM (top dose mostly 46.1 µM), inactives show at the highest dose activity, positive = re-replication, most hits filed as activators; further: % of control where 0% means no effect; nearly all actives have a fitted effect of over 50% in size
# RGS4 inhibitor: inhibitors of human regulator of G protein signaling 4; P49798; Transcreener GDP fluorescence polarization, RGS4-accelerated GTP hydrolysis; Potency, µM (top dose mostly 114 µM), for inactives: at the highest dose activity change, negative = inhibition, hits mostly inhibitors; 390,000 tested, 0.039% active; AID 504845; further: on the % scale 0 is the no-effect control and ±100 the full control effect; nearly all actives have a fitted effect of over 75% in size
# Target sequence (P49798 whole entry, looked up): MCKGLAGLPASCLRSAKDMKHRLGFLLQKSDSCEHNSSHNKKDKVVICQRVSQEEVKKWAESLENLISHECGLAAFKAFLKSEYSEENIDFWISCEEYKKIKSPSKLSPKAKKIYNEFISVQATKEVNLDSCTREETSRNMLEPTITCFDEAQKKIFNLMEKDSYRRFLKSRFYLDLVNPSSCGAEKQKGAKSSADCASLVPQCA
#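 MLSMR compounds (23 nl, pin-transferred) preincubated 10 min at room temperature with a 500nM (2x) first reagent, then RGS4 at 900nM (2x) plus Transcreener GDP mix added; fluorescence polarization (620/688 nm) read before and after 90 min at 30 °C.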
# Active calls of the source: *; i = inactive; u = inconclusive; x = no result given; [ ] = remark or other dose. Most compounds without a hit are left out; they make up all but 6.6% or so of the library. Unless noted, the call rests on the fitted dose curve; in most records, active means well fitted curve in the direction sought with a large enough effect; inconclusive means small, poorly fitted or top-dose-only effect, or another doubt; inactive means no such curve, though single readings can be large; an effect the other way counts as inactive or inconclusive. Potency means the concentration at half of the fitted maximal effect.
SMILES,SW480 rerep,KB-3-1 tox,PTAP TSG101 blk,KB-V1 MDR tox,MCF10A rerep,RGS4 inhibitor
CCC(CO)Oc1cc(NCc2ccc(Cl)cc2)c2ncn(C(C)C)c2c1 (configuration not stated),u,i,-11%,i,-66%,-11%
Cc1ccc(CNC(=O)c2sc3nc(C)cc(C)c3c2-n2cccc2)cc1,x,x,x,x,x,24%
CN(C)c1ccc(CNC(=O)c2sc3ncccc3c2-n2cccc2)cc1,x,i,x,i,x,-6%
C=CC(=O)Nc1cccc(Nc2nc(N[C@H]3CC[C@H](N(C)C)CC3)nc3c2ncn3C(C)C)c1,u,18µM*,-7%,i,u,-19%
COc1ccc(N2CCN(CC(=O)N3CCC(C)CC3)CC2)cc1,-2%,i,6%,18µM*,5%,36%
COC(=O)COc1ccc2occ(C(C)=O)c2c1,16µM*,i,-8%,i,8.2µM*,4%
CCCCNC(=O)CCC(=O)Nc1ccc2nc(N3CCC(C)CC3)cc(C)c2c1,u,i,0%,i,21µM*,-6%
CC(=O)c1c(C)[nH]c(C(=O)Nc2nc(-c3ccc(Cl)cc3)cs2)c1C,-9%,u,-5%,u,23µM*,2%
CC(C)(C)NC(=O)C(c1ccncc1)N(Cc1ccco1)C(=O)c1ccc(-c2ccccc2)[nH]1 (configuration not stated),u,i,1%,u,21µM*,-38%
COCCNC(=S)NN=C1CCCCCC1,u,i,-7%,i,8.2µM*,4%
Cc1ccc(NC2=C(N3CCCCC3)C(=O)c3ccccc3C2=O)cc1,2.9µM*,u,-8%,i,5.8µM*,-23%
COc1ccc(CCn2c(C)cc(C(=O)CN3C(=O)C(=O)N(Cc4ccco4)C3=O)c2C)cc1,143%,5.8µM*,-6%,i,12%,-10%
COc1cc(CNCc2ccccc2)cc(Cl)c1OC,0%,i,-5%,i,8%,14%
CCN(CC)c1ccc(/C=N/N2CCN(Cc3cccc4ccccc34)CC2)c(O)c1,6%,i,-8%,16µM*,49%,23%
COC(=O)c1sc(NC(=O)C2c3ccccc3Oc3ccccc32)c(C(=O)OC)c1C,x,i,-1%,12µM*,11%,-2%
CCn1c(CNC(=O)c2ccc(OC)cc2)nnc1SCC(=O)Nc1ccccc1,x,i,x,i,x,-14%
CCn1c(=NC(=O)c2ccc3c(c2)OCCO3)sc2c(C)ccc(OC)c21,x,x,x,x,x,2%
Cc1ccc2nc3c(cc(C(=O)NCCc4ccccc4)c(=N)n3CCCN3CCOCC3)c(=O)n2c1,4.6µM*,i,-4%,i,4.6µM*,-29%
O=C(N/N=C/C=C/c1ccccc1)c1cc2c(ccc3ccccc32)o1,12µM*,u,-4%,u,u,-27%
COc1ccc(NC(=S)NC(=NS(=O)(=O)c2ccc(Cl)cc2)c2ccccc2)cc1,u,21µM*,-6%,i,u,-51%
CCOc1ccccc1NC(=O)Cn1c(=O)n(-c2ccc(Cl)cc2)c(=O)c2oc3ccccc3c21,x,x,x,x,x,10%
CS(=O)(=O)N1CCCc2cc(C(=O)Nc3cccc(C(F)(F)F)c3)ccc21,x,x,x,x,x,-5%
O=C(Nc1ccc(OC(=O)c2ccccc2)c(-c2nc3ccccc3s2)c1)c1ccccc1,u,i,-4%,i,21µM*,4%
CCCCNC(=O)CCn1c(=O)c2cccn2c2cccnc21,x,x,x,x,x,-13%
CCc1ccccc1NC(=O)CN1C(=O)C2CCCN2c2ncc(Cl)cc21 (configuration not stated),10%,i,-3%,15µM*,u,31%
SMILES,SW480 rerep,KB-3-1 tox,PTAP TSG101 blk,KB-V1 MDR tox,MCF10A rerep,RGS4 inhibitor
Cc1cccc(-c2nnc3n2N=C(c2ccccc2)CS3)c1,4%,u,-3%,8.2µM*,13%,4%
COc1cc(C(=O)NCc2nc3cccnc3n2Cc2ccc(C)cc2)cc(OC)c1OC,x,x,x,x,x,-23%
Cc1cc(/C=C/c2nc3ccccc3s2)ccc1N(C)C,x,i,x,i,x,x
CCCCCn1c(CCCNC(=O)c2ccccc2)nc2ccccc21,x,i,x,u,x,4%
CCC(C)Cn1cnc2c(SCc3ccccc3F)nc(N)nc21 (configuration not stated),u,i,2%,i,18µM*,-2%
CCOc1ccc(OCC)c(NC(=O)Cn2nc(CC)n3c(cc4sccc43)c2=O)c1,x,i,x,i,x,13%
CCOC(=O)C(=Cc1ccc(-n2cncn2)cc1)C(=O)OCC,16µM*,u,0%,i,4.6µM*,u
CCOc1cc(N2CCOCC2)c(OCC)cc1NS(=O)(=O)c1ccc(Cl)s1,18µM*,6.5µM*,-2%,5.2µM*,6.3µM*,u
CCNc1nc(Oc2ccc(F)cc2)cc(C(F)(F)F)n1,-3%,i,1%,i,3%,-28%
Cc1nc2ccccn2c1C(=O)CSc1ccccc1Cl,-9%,u,-1%,16µM*,13%,11%
COc1cccc2sc(NC(=O)c3ccc(S(=O)(=O)N4CCC(C)CC4)cc3)nc12,x,i,x,i,x,9%
CC(=O)N1N=C(c2ccc(Br)cc2)CC1c1cn(C)c2ccccc12 (configuration not stated),24%,i,-2%,u,18µM*,-10%
Cc1ccc(CNC(=O)C2CCCN(S(=O)(=O)c3ccc4c(c3)oc(=O)n4C)C2)cc1 (configuration not stated),x,i,x,i,x,5%
C(=C\c1c[nH]c2ccccc12)/c1nccc2ccccc12,x,i,x,i,x,x
O=C(COCc1cc(-c2cccs2)on1)NCc1cccc(Cl)c1,x,i,x,i,x,-19%
Cc1ccc(S(=O)(=O)/C(C#N)=C/c2c(N3CC(C)OC(C)C3)nc3ccccn3c2=O)cc1 (configuration not stated),2%,i,-6%,i,6%,15%
CCN(CC)c1nc(Nc2ccccc2)nc(Oc2ccc(=O)n(C)n2)n1,-9%,u,-6%,6.5µM*,u,-19%
CCOc1cccc2cc(-c3nc(-c4ccccc4C)no3)c(=O)oc12,x,x,x,x,x,-11%
COc1ccc(C2C(C#N)=C(N)Oc3c2ccc2cccnc32)cc1OC (configuration not stated),1.6µM*,2.6µM*,-4%,i,4.6µM*,-8%
COc1ccccc1NC(=O)CN(Cc1ccco1)C(=O)c1ccc(-n2nc(C)cc2C)cc1,-12%,i,-8%,2.1µM*,2%,-20%

# High-throughput results (PubChem BioAssay)
